Screening results: PubChem BioAssay, National Center for Advancing Translational Sciences (NCATS)
This is a sample that favours compounds with a hit; in the whole collection about 5.3% have one here.
JMJD2A Tudor inh: qHTS Assay for Inhibitors of JMJD2A-Tudor Domain. Potency, µM (top dose mostly 114 µM), for the others: at the highest dose activity change, negative = inhibition, most hits filed as inhibitors. 390,000 compounds, 4.4% hits. AlphaScreen JMJD2A-Tudor / H3K4me3 peptide binding. Lysine-specific demethylase 4A (Homo sapiens), O75164; also: potency is read from the fitted curve at half-maximal effect; % is scaled to controls: 0 for no effect and ±100 for the full control effect; nearly all actives have a fitted effect of over 50% in size
BAZ2B block: qHTS Assay for Inhibitors of BAZ2B. 360,000 compounds, 4.4% hits. AID 504333, 2011. Bromodomain adjacent to zinc finger domain protein 2B (Homo sapiens), Q9UIF8. AlphaScreen BAZ2B-H3K14Ac peptide displacement. Potency, µM (titrated, usually from 114 µM), inactives show at the top dose activity change, negative = inhibition, most hits filed as inhibitors; also: potency is read from the fitted curve at half-maximal effect; % is scaled to controls: 0 for no effect and ±100 for the full control effect; nearly all actives have a fitted effect of over 60% in size
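AlphaScreen displacement: compounds (up to 110uM) incubated 30 min at room temperature with a preformed 50 nM BAZ2B/50 nM biotinylated H3K14Ac peptide complex in PBS pH 7.4 with Tween-20. Donor and acceptor beads at 10 ug/mL final added, 20 min light-protected before reading.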
Six1-Eya2 inh: qHTS Assay for Inhibitors of the Six1/Eya2 Interaction; Homeobox protein SIX1 (Homo sapiens) + Protein phosphatase EYA2 (Homo sapiens), …; AlphaScreen GST-Six1/His-Eya2 binding, biochemical; active compounds read low; activity change, % (concentration not given with the values); 360,000 compounds, 0.56% hits; AID 651725, 2012; in the data active = activity change below about -65%; inconclusive = mostly about -30% to -63%; also: % is scaled to controls: 0 for no effect and ±100 for the full control effect
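AlphaScreen with GST-Six1 and His-Eya2 (5X mix: 250 nM and 500 nM), glutathione donor and nickel acceptor beads; buffer 50 mM Tris pH 8.0, 300 mM NaCl, 1 mM TCEP; 1 h at 37 C in the dark.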
TDP1 inh: qHTS Assay for Inhibitors of Tyrosyl-DNA Phosphodiesterase (TDP1) | Potency, µM (highest dose often 130 µM), inactives show at the highest dose activity change, negative = inhibition, hits mostly inhibitors | 350,000 compounds, 0.28% hits | recombinant TDP1, AlphaScreen DNA substrate cleavage | Tyrosyl-DNA phosphodiesterase 1 (Homo sapiens), Q9NUW8; also: potency is read from the fitted curve at half-maximal effect; % is scaled to controls: 0 for no effect and ±100 for the full control effect; nearly all actives have a fitted effect of over 40% in size
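Here, a 5' biotin and 3' phosphotyrosine-FITC DNA oligonucleotide reports Tdp1 activity: intact substrate bridges AlphaScreen beads, while cleavage leaves a 3' phosphate and drops signal. All incubations at room temperature.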
HP1b binding inh: HTS for Inhibitors of HP1-beta Chromodomain Interactions with Methylated Histone Tails; Chromobox protein homolog 1 (Homo sapiens), P83916; AlphaScreen HP1-beta / biotin-H3K9me3 peptide binding; Potency, µM (doses to about 114 µM), for the others: at the highest dose activity change, negative = inhibition, actives largely listed as inhibitors; AID 540317, 2011; 390,000 compounds, 0.56% hits; also: potency is read from the fitted curve at half-maximal effect; nearly all actives have a fitted effect of over 70% in size
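Compound inhibition of the preformed complex between 50 nM HP1-beta and 50 nM biotinylated H3K9me3 peptide was read by AlphaScreen. Buffer was PBS pH 7.4 with 0.01% Tween-20. Incubations ran 30 min at room temperature, with 10 ug/mL donor/acceptor beads.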
CtBP-E1A blk: qHTS Assay for Inhibitors of the CtBP/E1A Interaction. CtBP / adenovirus E1A interaction (AlphaScreen). 340,000 compounds, 0.49% hits. AlphaScreen GST-E1A/His-CtBP binding, 1536-well; active compounds read low. activity change, % (no concentration beside the values); in the data active = activity change below about -65%; inconclusive = mostly about -30% to -63%; also: % is scaled to controls: 0 for no effect and ±100 for the full control effect
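Homogeneous bead-based format: GST-tagged E1A captured on glutathione donor beads, His-tagged CtBP on nickel acceptor beads; compounds precede bead addition by 2 h at 37 °C.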
G9a inh: qHTS Assay for Inhibitors of Histone Lysine Methyltransferase G9a: Hit Confirmation; shares compounds with JMJD2A Tudor inh; G9a H3K9 monomethylation, AlphaScreen, 2 h; Potency, µM, most hits filed as inhibitors; 370 compounds, 89% hits; AID 588344, 2011; also: potency is read from the fitted curve at half-maximal effect; nearly all actives have a fitted effect of over 65% in size
RGS4 inh: qHTS for Inhibitors of Regulator of G Protein Signaling(RGS) 4: Hit Validation | 25 compounds, 80% hits | RGS4 GAP activity, Transcreener GDP fluorescence polarization | Potency, µM, most hits filed as inhibitors | shares compounds with JMJD2A Tudor inh
Starred values were filed as active, the others as inactive; ? = inconclusive; / = no result shown; [ ] = remark or other dose. Unless noted, calls follow the shape of the dose curve; as a rule, active = well fitted curve in the direction sought with a large enough effect; inconclusive = small, poorly fitted or top-dose-only effect, or another doubt; inactive = no such curve, though single readings can be large; an effect the other way counts as inactive or inconclusive.

SMILES	JMJD2A Tudor inh	BAZ2B block	Six1-Eya2 inh	TDP1 inh	HP1b binding inh	CtBP-E1A blk	G9a inh	others
CCN(CC)S(=O)(=O)c1ccc(NC(=O)c2c(C)oc3ncnc(N4CCCCC4)c23)cc1	-17%	-2%[57.1 µM]	/	5%	-17%	/	/
COc1cccc(NC(=O)Cc2nnc(SCC(=O)c3ccccc3)n2C)c1	-12%	11%	6	2%	24%	-6	0.71*
O=c1c2cc3c(cc2n(Cc2ccccc2)c(=O)n1Cc1nc(-c2ccccc2)no1)OCO3	3%	2%	/	3%	50%	/	/
CCN(CC)c1ccc(NC(=O)COc2ccc(C)cc2)cc1	?	?	?	-4%	-13%	?	2.8*
FC(F)(F)c1cccc(CN2CCN(c3ncccn3)CC2)c1	-16%	/	5	/	50%	6	/
COc1ccccc1Nc1ncc(-c2cccs2)s1	?	?	-13	9%	?	-18	/	RGS4 inh=?
Oc1ccccc1C=NC1=NN(c2cccc(C(F)(F)F)c2)CC1	?	?	-9	8%	-5%	-3	0.8*
CC(C)Oc1ccccc1-c1nc(SCC(=O)c2ccc(F)cc2)n[nH]1	-7%	-2%	/	2%	51%	/	/
C#CCCCO/N=C1/C[C@@H](O)[C@@H](O)[C@@H]2[C@@H]3C(=O)N(C[C@@H]4CCCO4)C(=O)[C@H]3CC[C@@H]12	/	/	/	5%[21 µM]	/	/	/
CCn1c2ccccc2c2cc(CN3CCN(Cc4cc(OC)c(O)c(OC)c4)CC3)ccc21	11µM*	22µM*	/	0%[12.3 µM]	?	/	18*
Cc1ccc(N2NC3(CCN(C(N)=O)CC3)NC2=O)cc1	-17%	-19%	-6	6%	31%	2	40*
O=C(NCc1ccccn1)C(=O)NN=C1CCCCCCCCCCC1	-7%	-22%	2	3%	35%	3	/
Oc1c(CN2CCOCC2)ccc2ccccc12	?	-36%	-7	8%	-31%	-1	1.3*
Cc1c(C(=O)N(Cc2ccccc2)C2CCS(=O)(=O)C2)oc2ccccc12 (stereo unspecified)	-23%	-8%	-2	/	19%	-7	/
c1ccc(-c2ccc(N3CCCC4(CCNCC4)C3)cc2)cc1	/	/	/	/	/	/	/	RGS4 inh=27*
COc1c(C=O)cc2c3c1CCCN3CCC2	-20%	-10%	-7	/	5%	-2	/
CCCCNC(=O)C(CC)Sc1nnc(-c2cccc(F)c2)c(-c2cccc(F)c2)n1 (stereo unspecified)	-10%	-21%	/	5%	9%	/	/
CCOC(=O)c1ccc(NC(=O)/C(C#N)=C/c2ccc(OC)cc2)cc1	-5%	-1%	/	6%[12.3 µM]	20%	/	/
COCc1c(C(=O)N2CCN(Cc3nc4ccccc4s3)CC2)oc2ccccc12	-18%	?	3	-4%	-23%	-14	4*
Nn1c(SCC(=O)Nc2cccnc2Cl)nnc1-c1ccccc1	20µM*	7%	5	2%	?	-18	0.8*
CN(C)c1ccc(NC(=O)CN2CCN(S(=O)(=O)c3cc(Cl)ccc3Cl)CC2)cc1	?	35µM*	-26	11%	?	-22	4.5*
Cc1nn(CCCC(=O)NCc2ccc(F)cc2)c(=O)c2c1sc1ccccc12	-3%	-8%	/	-3%	29%	/	/
COc1cccc(-c2cc(C(=O)Nc3cc(Cl)ccc3O)on2)c1	?	?	/	8%	-1%	/	/
COc1ccc(N2CCN(CC(=O)Nc3cc(C)on3)CC2)cc1	2.8µM*	20µM*	5	-10%	?	2	1.6*
CCOC(=O)Nc1ccc(S(=O)(=O)Nc2cc(C)on2)cc1	-14%	5%	-2	1%	31%	-7	/
SMILES	JMJD2A Tudor inh	BAZ2B block	Six1-Eya2 inh	TDP1 inh	HP1b binding inh	CtBP-E1A blk	G9a inh	others
Clc1cccc(Cl)c1CNc1ccc(N2CCCC2)cc1	18µM*	20µM*	?	9%	18µM*	-22	4*	RGS4 inh=9.5*
COc1ccc(OC)c(Nc2nc(=O)c3cccnc3s2)c1	18µM*	56µM*	-9	0%	?	-15	0.45*
Oc1ccc2ccccc2c1CNc1cnc2ccccc2c1	?	?	4	12%	-12%	16	0.5*
CN1CCC(N(C)CC(=O)Nc2cccc(Oc3ccccc3)c2)CC1	6.3µM*	50µM*	0	0%	-18%	-5	?
CC(=O)Nc1nc2ccccc2[nH]1	-4%	-4%	-1	5%	30%	/	/
Cc1ccnc(NC(=O)/C=C/c2ccccc2Cl)c1	-18%	-8%	12	3%	-3%	-1	/
CC(C)NC(=O)C1=CC(c2ccc3c(c2)OCO3)=NS(=O)(=O)N1C	-12%	5%	/	9%	6%	/	/
CCN(CC)c1ccc(NC(=O)COC(=O)Cc2ccsc2)cc1	50µM*	45µM*	?	3%	?	-5	6.3*
CCOc1cc(CNc2ccccc2SC)ccc1O	/	56µM*	/	11%	/	/	8*
Cc1c(Cl)cccc1-n1ncc(C(=O)NCc2cccs2)c1C1CCN(C(=O)OC(C)(C)C)CC1	-24%	-1%[57.1 µM]	/	-1%	13%	/	/
CC[N+]1(C)C2CCC1CC(OC(=O)[C@H]1CCC(C(=O)OC3CC4CCC(C3)[N+]4(C)CC)(c3ccccc3)c3ccccc31)C2 (stereo partly specified)	/	/	/	1%	/	/	/
CCn1c2ccccc2c2cc(CN3CCN(Cc4ccc(Cl)cc4)CC3)ccc21	7.9µM*	16µM*	/	4%[12.3 µM]	?	/	22*
O=C(CCn1c(=O)c2cccn2c2cccnc21)NCc1ccc(Cl)cc1	2%	-15%	/	-3%	50%	/	/
OCC1OC(Oc2cccc3ccccc23)C(O)C(O)C1O (stereo unspecified)	11%	7%	6	/	24%	9	/
O=C(CSc1nc2ccccc2s1)Nc1ccc(Cl)c(C(=O)O)c1	50µM*	-38%	-10	0%	?	-23	2.8*
Cc1cc(C)c(C)c(OCC(O)CN2CCN(c3ccccn3)CC2)c1 (stereo unspecified)	-26%	?	-7	5%	19%	-2	/
O=C(NCC(c1ccc2c(c1)OCO2)N1CCOCC1)c1ccc(F)cc1 (stereo unspecified)	-6%	2%	/	0%	18%[57 µM]	/	/
